Drawing on PubChem BioAssay (NCI), this text covers growth for 14 molecules.

Some test systems named below: DU-145 prostate; K-562 leukemia; MALME-3M melanoma; MDA-MB-231 breast; RXF 393 renal; SF-268 CNS; SF-295 CNS; SF-539 CNS; UACC-257 melanoma; M14 melanoma.
Test in all cases: NCI-60 one-dose screen, 48 h (100 = growth as untreated, 0 = no growth, -100 = all killed)
Common to all, as to details: 10 µM

The panel holds about 83,000 compounds, 20% with a hit somewhere; the sample as a whole holds those more often.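 The endpoint reported here, percent growth, reads 100 for growth as untreated, 0 for no net growth and -100 for all cells dead.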 Values without a mark were called inactive. The source made the active and inactive calls. The calls were made as follows: active = growth percent below 10; inactive = the rest.

For the molecule `O=C1Nc2ccc(F)cc2/C1=C/c1cccc(OCc2ccccn2)c1`, the growth in the assay with DU-145 prostate was 42.5%; in the assay on K-562 leukemia it was 4.79% (active); in the assay with MALME-3M melanoma it was 54.1%; with MDA-MB-231 breast, 30.7%; in the assay with RXF 393 renal it was 28.3%; with SF-268 CNS it was 23.4%. In addition, the growth was 24.3% in the assay with SF-295 CNS, 35.5% with SF-539 CNS and 44.1% with UACC-257 melanoma.
In the case of `Nc1nnc(-c2c[nH]c3ncccc23)c(-c2c[nH]c3ccc(Br)cc23)n1`, the growth in the assay with DU-145 prostate was 62.4%; in the assay on K-562 leukemia, 32.9%; in the assay on MALME-3M melanoma it was 46.8%; in the assay on MDA-MB-231 breast, 41.6%; with RXF 393 renal it was 45.4%; with SF-268 CNS it was 51.8%. In addition, the growth is 41.9% in the assay on SF-295 CNS, 37.2% in the assay on SF-539 CNS and 82.1% in the assay with UACC-257 melanoma.
Consider `Cc1ccc2nc3c(nc2c1)c1cc(I)ccc1n3CCN(C)C`, for which the growth in the assay with DU-145 prostate was 13%; with K-562 leukemia it was 4.47% (active); in the assay on MALME-3M melanoma, 9.73% (active); in the assay on MDA-MB-231 breast it was 14.8%; in the assay with RXF 393 renal, 29.8%; in the assay on SF-268 CNS it was 45.4%. Further, the growth in the assay on SF-295 CNS is 17.3%; in the assay with SF-539 CNS it was 26.4%; in the assay on UACC-257 melanoma, 41.9%; with M14 melanoma, 16.3%.
With `O=C(Nc1ccc(I)cc1)Nc1nc2ccc([N+](=O)[O-])cc2s1`, the growth is -100% (active) with DU-145 prostate; -82.8% (active) in the assay on K-562 leukemia; -99.7% (active) in the assay on MALME-3M melanoma; -100% (active) in the assay with MDA-MB-231 breast; -95.1% (active) in the assay on RXF 393 renal; -83.7% (active) in the assay on SF-268 CNS. Also, the growth was -95.4% (active) in the assay on SF-295 CNS, -99.7% (active) in the assay with SF-539 CNS, -91% (active) with UACC-257 melanoma and -100% (active) in the assay with M14 melanoma.
Take `COc1ccccc1[C@H]1C(C(=O)c2ccc(O)cc2)C2(N[C@@H]1c1ccccc1)C(=O)Nc1ccc(Br)cc12` (stereo not given in full): the growth in the assay with DU-145 prostate is 56%; in the assay on K-562 leukemia, 23.1%; in the assay with MALME-3M melanoma it was 66.3%; with MDA-MB-231 breast it was 32.9%; with RXF 393 renal, 13.5%; with SF-268 CNS, 53.1%. Also, the growth in the assay with SF-295 CNS was 27.9%; in the assay with SF-539 CNS, 51.8%; with UACC-257 melanoma it was 56.1%; with M14 melanoma, 51.6%.
As for `CN(C(=O)c1ccc(C(F)(F)F)cc1C(F)(F)F)c1sc2c(c1C#N)CCC(=O)C2`, the growth is 103% in the assay with DU-145 prostate; 6.49% (active) with K-562 leukemia; 99% in the assay with MALME-3M melanoma; 71.1% with MDA-MB-231 breast; 7.86% (active) in the assay on RXF 393 renal; 85% in the assay with SF-268 CNS. For the same molecule, the growth in the assay with SF-295 CNS is 65.1%; in the assay on SF-539 CNS, -37.6% (active); in the assay with UACC-257 melanoma, 99%.
Take `COc1ccc(CCN2C(=O)/C(=C/c3csc(C#N)n3)SC2=S)cc1OC`: the growth is -10.9% (active) in the assay on DU-145 prostate; 1.08% (active) in the assay on K-562 leukemia; 2.58% (active) in the assay with MALME-3M melanoma; 95.7% in the assay on MDA-MB-231 breast; -1.04% (active) with RXF 393 renal; 99.4% with SF-268 CNS. The growth was 98.7% in the assay on SF-295 CNS, -1.47% (active) with SF-539 CNS and 13.4% in the assay on UACC-257 melanoma.
Take `C=C1CCC2C3(C)COC(c4c(F)cccc4F)OC3CCC2(C)C1CC(O)C1=CCOC1=O` (stereo not given): the growth in the assay on DU-145 prostate was 68.1%; with K-562 leukemia, 21.4%; with MALME-3M melanoma, 96.3%; with MDA-MB-231 breast it was 91.1%; in the assay with RXF 393 renal, 66.1%; in the assay on SF-268 CNS, 98.5%. Further, the growth is 79.4% in the assay with SF-295 CNS, 57% with SF-539 CNS, 74.1% in the assay with UACC-257 melanoma and 53.9% in the assay on M14 melanoma.
For the molecule `COC(=O)CC1CC1C1Cc2c(nc(N(C)S(C)(=O)=O)nc2C(C)C)-c2ccc(F)cc21` (stereo not given), the growth in the assay with DU-145 prostate is 92.7%; in the assay on K-562 leukemia it was 34.3%; in the assay with MALME-3M melanoma, 112%; in the assay on MDA-MB-231 breast, 69.3%; in the assay with RXF 393 renal, 79.8%; with SF-268 CNS, 93.8%. For the same molecule, the growth in the assay with SF-295 CNS was 72.4%; in the assay with SF-539 CNS, 96%; in the assay on UACC-257 melanoma, 83.8%.
As for `O=C(Nc1cc(Cl)cc(Cl)c1)Nc1cc(Cl)cc(Cl)c1`, the growth is 15.2% in the assay with DU-145 prostate; -25.5% (active) in the assay with K-562 leukemia; -40.5% (active) in the assay with MALME-3M melanoma; -65.6% (active) with MDA-MB-231 breast; -15.1% (active) in the assay on RXF 393 renal; 9.6% (active) in the assay with SF-268 CNS. Further, the growth was -47.9% (active) in the assay with SF-295 CNS, -46.2% (active) in the assay with SF-539 CNS, -29.7% (active) in the assay with UACC-257 melanoma and -77.9% (active) in the assay on M14 melanoma.
Turning to `CC(=O)NNc1ccc2nnc(-c3ccc(Br)cc3)n2n1`, the growth in the assay on DU-145 prostate was 103%; in the assay on K-562 leukemia, 95.5%; with MALME-3M melanoma it was 107%; in the assay on MDA-MB-231 breast it was 94%; in the assay with RXF 393 renal it was 68.5%; with SF-268 CNS, 102%. Besides, the growth in the assay with SF-295 CNS was 96.1%; in the assay on SF-539 CNS, 90.2%; in the assay on UACC-257 melanoma, 105%; with M14 melanoma, 98.2%.
For `O=c1cc(-c2ccccc2)oc2cc(OCCCNCc3ccccc3)cc(O)c12`, the growth with DU-145 prostate was 13.2%; with K-562 leukemia, -20.1% (active); with MALME-3M melanoma, -94.3% (active); in the assay on MDA-MB-231 breast, -43.1% (active); in the assay on RXF 393 renal, -56.7% (active); with SF-268 CNS it was 25.2%. In addition, the growth in the assay on SF-295 CNS was -81.8% (active); in the assay with SF-539 CNS it was -97.3% (active); in the assay with UACC-257 melanoma it was -69.7% (active); in the assay on M14 melanoma it was -76% (active).
In the case of `COc1cc(/C=N/NC(=O)c2ccc3nc(-c4ccc(Cl)cc4)[nH]c3c2)cc(OC)c1OC`, the growth is -28.7% (active) with DU-145 prostate; -12.4% (active) in the assay with K-562 leukemia; -92.8% (active) with MALME-3M melanoma; -74.5% (active) in the assay with MDA-MB-231 breast; -84.3% (active) with RXF 393 renal; -33.9% (active) with SF-268 CNS. The growth was -73.7% (active) with SF-295 CNS, -95.7% (active) in the assay with SF-539 CNS, -47.7% (active) in the assay with UACC-257 melanoma and -28% (active) in the assay with M14 melanoma.
On to `CO[C@@H]1CSS[C@H]1Cn1nc(-c2ccc(Oc3ccccc3)cc2)c2c(N)ncnc21`, for which the growth with DU-145 prostate is 73.5%; in the assay on K-562 leukemia, 8.2% (active); in the assay with MALME-3M melanoma, 63.4%; with MDA-MB-231 breast it was 72.6%; in the assay on RXF 393 renal it was 35.5%; in the assay on SF-268 CNS it was 70%. Further, the growth was 43.1% in the assay with SF-295 CNS, 50% with SF-539 CNS, 40.8% with UACC-257 melanoma and -64.2% (active) in the assay with M14 melanoma.
